This passage reports GFP signal change (wild-type ribosome), OD600 change and RFP signal change results from PubChem BioAssay AID720706 (Broad Institute, 2013).

“And” between values parts separate entries of the source, which are not always exact repeats. Equal entries are not always repeated. About 5,500 (1.6%) of roughly 350,000 compounds were called active.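 The calls were made as follows: active = significant combined selectivity score with lowered wild-type GFP, culture density cut under 30%, mutant RFP and density less affected; inactive = any of these conditions unmet.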 Many of the other results were omitted from the sample, so actives are more common in it than they were.

The assay can be described thus: GFP drop in mixed WT/humanized-ribosome E. coli culture – GFP/RFP fluorescence, OD600, single point, bacterial rRNA inhibitor project, primary screen (AID 720706). The note with it: E. coli WT GFP vs humanized-ribosome RFP mutants, 24 h; GFP signal change (wild-type ribosome): stronger effect = lower value, DMSO median 0, no signal -100; OD600 change: measured here: OD600 growth, DMSO median 0, no signal -100; RFP signal change: measured here: RFP humanized mutant strains, DMSO median 0, no signal -100, concentration not given here.
For the molecule `COc1ccc2c3c([nH]c2c1)[C@@H](CO)N(C(C)=O)CC31CCN(Cc2ccccc2Cl)CC1`, the GFP signal change (wild-type ribosome) is -2.42% (inactive), the OD600 change was -9.54% and the RFP signal change is 4.49%.

With `Cc1cc(SCc2c(F)cccc2Cl)nc(=O)[nH]1`, the GFP signal change (wild-type ribosome) was -15.5% (inactive), the OD600 change was 0.505% and the RFP signal change is -0.535%.

Consider `Cc1ccc(S(=O)(=O)N(C)C[C@H]2Oc3c(NS(=O)(=O)c4cn(C)cn4)cccc3C(=O)N([C@@H](C)CO)C[C@H]2C)cc1`, for which the GFP signal change (wild-type ribosome) is 4.44% (inactive), the OD600 change is 5.92% and the RFP signal change is -0.801%.

As for `C[C@H](CO)N1C[C@H](C)[C@@H](CN(C)Cc2ccccc2)Oc2c(NC(=O)CCCCCC(=O)Nc3ccccc3N)cccc2C1=O`, the GFP signal change (wild-type ribosome) was -10% (inactive), the OD600 change was found to be -16.3% and the RFP signal change was 2.5%.

Take `CC1CN(S(=O)(=O)c2ccc(C(=O)Nc3sccc3C(N)=O)cc2)CC(C)O1` (stereo unspecified): the GFP signal change (wild-type ribosome) is -9.92% (inactive), the OD600 change turned out to be 0.73% and the RFP signal change is -4.68%.

For `Cc1cccc(N2C(=O)SC(N(CC(=O)O)c3cccc(C)c3)C2=O)c1` (stereo unspecified), the GFP signal change (wild-type ribosome) is 2.86% (inactive), the OD600 change stood at 2.55% and the RFP signal change was 2.75%.

Turning to `Cc1cc(NC(=O)Nc2ccc(Cl)cc2)n(-c2ccccc2)n1`, the GFP signal change (wild-type ribosome) is -29.1% (inactive), the OD600 change is -32.4% and the RFP signal change came to 2.41%.

Turning to `C[C@H](CO)N1C[C@H](C)[C@H](CN(C)C(=O)Nc2ccc(C(F)(F)F)cc2)Oc2ccc(NS(=O)(=O)c3ccccc3)cc2CC1=O`, the GFP signal change (wild-type ribosome) is 2.52% (inactive), the OD600 change is -0.79% and the RFP signal change was 1.4%.

In the case of `CC(C)NC(=O)Nc1cccc2c1O[C@H](CN(C)Cc1ccccc1)[C@H](C)CN([C@H](C)CO)C2=O`, the GFP signal change (wild-type ribosome) is 3.96% (inactive), the OD600 change is 10.7% and the RFP signal change was -0.787%.

Turning to `O=c1oc2ccccc2c(NC2CCCCC2)c1NS(=O)(=O)c1ccc(Cl)cc1`, the GFP signal change (wild-type ribosome) is 11.9% (inactive), the OD600 change came to 7.09% and the RFP signal change was -0.375%.

On to `CC(C)NC(=O)Nc1cccc2c1O[C@@H](CN(C)C(=O)NC(C)C)[C@@H](C)CN(C)C2=O`, for which the GFP signal change (wild-type ribosome) is -0.63% (inactive), the OD600 change was found to be -5.7% and the RFP signal change was determined as -0.789%.

In the case of `CCC(CC)c1nnc(NC(=O)C2CCN(C(=O)c3ccco3)CC2)s1`, the GFP signal change (wild-type ribosome) was -22.2% (active), the OD600 change is -16.6% and the RFP signal change was -5.86%.

Take `COc1ccc(NC(=O)N(C)C[C@@H]2OCCCC[C@H](C)Oc3ccc(NS(=O)(=O)c4cn(C)cn4)cc3C(=O)N([C@@H](C)CO)C[C@@H]2C)cc1`: the GFP signal change (wild-type ribosome) was -1.73% (inactive), the OD600 change is -0.21% and the RFP signal change was 1.12%.

As to `COc1ccc2c3c([nH]c2c1)[C@@H](CO)N(Cc1ccc2c(c1)OCO2)CC31CN(C(=O)Nc2c(C)noc2C)C1`, the GFP signal change (wild-type ribosome) was 0.081% (inactive), the OD600 change worked out at 0.39% and the RFP signal change is 1.36%.

Regarding `CCOc1cc(NS(=O)(=O)c2ccc(OC)cc2)c(OCC)cc1NC(C)=O`, the GFP signal change (wild-type ribosome) is 12.2% (inactive), the OD600 change was 0.765% and the RFP signal change was determined as 1.03%.

Regarding `O=C(NCc1nnc(SCC(=O)N2CCC(Cc3ccccc3)CC2)o1)c1ccco1`, the GFP signal change (wild-type ribosome) is -22.9% (active), the OD600 change is -18.5% and the RFP signal change was -1.19%.

Regarding `CC(CNC(=O)Cn1cnc2c(OCc3ccccc3)ncnc21)c1ccccc1` (stereo unspecified), the GFP signal change (wild-type ribosome) is 8.65% (inactive), the OD600 change was 14.8% and the RFP signal change came out at 2.69%.

For `COc1ccc(S(=O)(=O)Nc2ccc3c(c2)CC(=O)N([C@H](C)CO)C[C@H](C)[C@H](CN(C)Cc2ccc(C(F)(F)F)cc2)O3)cc1`, the GFP signal change (wild-type ribosome) is -1.22% (inactive), the OD600 change amounted to -12.1% and the RFP signal change is 0.965%.

On to `Cc1cc(C)cc(NC(=O)c2cccc(NC(=O)C3C4CC5OC(=O)C3C5C4)c2)c1` (stereo unspecified), for which the GFP signal change (wild-type ribosome) was -21.2% (active), the OD600 change is -14.4% and the RFP signal change was 6.04%.

With `O=C(c1ccccc1F)N1CC(=O)N2[C@H](CO)[C@@H](c3ccc(-c4cccnc4)cc3)[C@H]2C1`, the GFP signal change (wild-type ribosome) was 4.23% (inactive), the OD600 change amounted to 20.3% and the RFP signal change was 2.58%.

In the case of `O=C(Nc1ccc(C(F)(F)F)cc1)c1cccc(-n2cnnn2)c1`, the GFP signal change (wild-type ribosome) is -24.6% (active), the OD600 change is -17.2% and the RFP signal change was -9.02%.

Regarding `CN(C)Cc1cn(CC[C@H]2CC[C@H](NS(=O)(=O)c3ccccc3)[C@@H](CO)O2)nn1`, the GFP signal change (wild-type ribosome) is -1.38% (inactive), the OD600 change was 8.8% and the RFP signal change was determined as -1.73%.

Take `CC(=O)N1C[C@@H]2C(c3ccccc3)[C@H](C1)N2Cc1ccc(F)cc1` (stereo partly specified): the GFP signal change (wild-type ribosome) was -7.42% (inactive) and -0.918% (inactive); the OD600 change was -6.55% and 0.0005%; the RFP signal change was 2.17% and -0.988%.

Take `Cc1onc(-c2c(Cl)cccc2Cl)c1C(=O)NNC(=O)c1c(-c2c(Cl)cccc2Cl)noc1C`: the GFP signal change (wild-type ribosome) is -35.2% (active), the OD600 change came out at -26.9% and the RFP signal change was 1.07%.

For `COc1ccc(C(=O)NC2CCN(C(=O)Nc3ccc(F)cc3)CC2)cc1`, the GFP signal change (wild-type ribosome) was 3.88% (inactive), the OD600 change stood at 11.7% and the RFP signal change is -0.144%.

On to `C[C@@H]1CCCCO[C@H](CN(C)C(=O)NC2CCCCC2)[C@@H](C)CN([C@H](C)CO)C(=O)c2cc(NC(=O)CCC(F)(F)F)ccc2O1`, for which the GFP signal change (wild-type ribosome) is -0.169% (inactive), the OD600 change came to -3.94% and the RFP signal change stood at -2.49%.

`C/C=C/c1cccc(-c2nc(C(=O)NCCN3CCCC3)cc3c2[C@@H](CCO)N([S@](=O)C(C)(C)C)C3)c1`: the GFP signal change (wild-type ribosome) is 6.3% (inactive), the OD600 change was -2.18% and the RFP signal change was -0.457%.

Take `C[C@@H]1CN([C@H](C)CO)C(=O)c2cc(C#CCN(C)C)cnc2O[C@H]1CN(C)C(=O)NC1CCCC1`: the GFP signal change (wild-type ribosome) was 3.54% (inactive), the OD600 change is 11.4% and the RFP signal change is -1.39%.

As for `CC(=O)Nc1ccc(S(=O)(=O)N2CCN(c3ccc([N+](=O)[O-])c(NCCN4CCOCC4)c3)CC2)cc1`, the GFP signal change (wild-type ribosome) was -2.32% (inactive), the OD600 change is 3% and the RFP signal change stood at 1.54%.

In the case of `CC(C)NC(=O)N(C)C[C@@H]1Oc2ccc(NC(=O)CCCCCC(=O)Nc3ccccc3N)cc2C(=O)N([C@@H](C)CO)C[C@H]1C`, the GFP signal change (wild-type ribosome) is 1.03% (inactive), the OD600 change is -8.13% and the RFP signal change is -0.166%.

As for `Cc1ccc(CNC(=O)Cc2cn(C)c3ccccc23)cc1`, the GFP signal change (wild-type ribosome) is -9.46% (inactive), the OD600 change was -8.64% and the RFP signal change stood at 3.4%.

In the case of `CCN(CC)CCOCCOc1ccc(Cl)c2ccccc12`, the GFP signal change (wild-type ribosome) is -15.6% (inactive), the OD600 change is -34.8% and the RFP signal change is 10.8%.
